For eight molecules, growth results are on record in PubChem BioAssay (NCI).

Some test systems named below: NCI-H23 lung; NCI-H226 lung; NCI-H322M lung; HOP-62 NSCLC; NCI-H460 lung; HOP-92 NSCLC; NCI-H522 lung; A549/ATCC NSCLC; 786-0 renal; COLO 205 colon; DU-145 prostate; K-562 leukemia; MALME-3M melanoma; MDA-MB-231 breast; RXF 393 renal; SF-268 CNS; SF-295 CNS; SF-539 CNS; UACC-257 melanoma; M14 melanoma.
What all share (experiment): NCI-60 one-dose screen, 48 h (100 = growth as untreated, 0 = no growth, -100 = all killed)
Holding throughout (details): 10 µM unless noted

This is part of a sample that, as a whole, favours compounds with a hit. Of some 83,000 tested, about 20% had one in any assay.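 How to read the values: 0–100, growth inhibition (40 = 60% inhibited); 0, no net growth; -100 to 0, cell death (-40 = 40% of starting cells died; -100 = all dead).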 Values without a mark were called inactive. The source made the active and inactive calls. Rule for the calls: active = growth percent below 10; inactive = the rest.

In the case of `S=C(c1ccc2c(c1)OCO2)N1CCN(c2ccccc2Cl)CC1`, the growth with NCI-H23 lung is 101%; in the assay with NCI-H226 lung it was 87.9%; in the assay on NCI-H322M lung it was 103%; with HOP-62 NSCLC it was 102%; in the assay with NCI-H460 lung, 102%; in the assay with HOP-92 NSCLC, 67.3%. Moreover, the growth is 74.8% in the assay on NCI-H522 lung; 98.2% in the assay with A549/ATCC NSCLC; 92.4% with 786-0 renal; 97.1% in the assay with COLO 205 colon; 105% with DU-145 prostate; 108% with K-562 leukemia. The growth in the assay with MALME-3M melanoma was 72%; in the assay with MDA-MB-231 breast, 98.7%; in the assay with RXF 393 renal it was 109%; with SF-268 CNS it was 94%; in the assay with SF-295 CNS, 118%; with SF-539 CNS it was 102%. For the same molecule, the growth with UACC-257 melanoma was 96.2%; with M14 melanoma, 99.3%.

As to `O=C(O)C1CCC(=O)N1C(=O)OCc1ccccc1` (stereo not given), the growth is 93.7% in the assay with NCI-H23 lung; 94.1% with NCI-H226 lung; 94% with NCI-H322M lung; 94.2% in the assay on HOP-62 NSCLC; 106% with NCI-H460 lung; 98.7% with HOP-92 NSCLC. Besides, the growth with NCI-H522 lung was 92.8%; in the assay on A549/ATCC NSCLC it was 96.7%; in the assay with 786-0 renal it was 93%; in the assay with COLO 205 colon it was 124%; in the assay on DU-145 prostate it was 117%; with K-562 leukemia, 92.4%. Further, the growth was 96.2% in the assay on MALME-3M melanoma; 112% in the assay with MDA-MB-231 breast; 96.6% in the assay on RXF 393 renal; 111% in the assay on SF-268 CNS; 106% in the assay on SF-295 CNS; 96.9% in the assay with SF-539 CNS. Moreover, the growth in the assay on UACC-257 melanoma is 95.4%; with M14 melanoma it was 102%.

Consider `O=C(/C=C/c1ccco1)c1ccc(Nc2nc(Nc3ccc(F)cc3)nc(Nc3ccc(Cl)cc3)n2)cc1`, for which the growth in the assay on NCI-H23 lung is 59.5%; in the assay on NCI-H226 lung, 86%; with NCI-H322M lung, 48.3%; in the assay with HOP-62 NSCLC it was 96.2%; with NCI-H460 lung, 61.7%; with HOP-92 NSCLC, 44.2%. Also, the growth is 76.8% in the assay with NCI-H522 lung; 38.3% in the assay on A549/ATCC NSCLC; 84.4% in the assay with 786-0 renal; 35.9% in the assay on COLO 205 colon; 77% in the assay on DU-145 prostate; 67.4% in the assay with K-562 leukemia. Besides, the growth is 75.1% with MALME-3M melanoma; 55.1% in the assay with MDA-MB-231 breast; 35.6% with RXF 393 renal; 80.2% in the assay on SF-268 CNS; 65.4% with SF-295 CNS; 102% in the assay on SF-539 CNS. The values for the growth in the assay with UACC-257 melanoma and in the assay with M14 melanoma were 101% and 84.5%, respectively.

Turning to `CC(=O)N1C(=S)NC(=O)C1Cn1c(-c2ccccc2)nc2ccccc21` (stereo not given), the growth with NCI-H23 lung was 95.2%; in the assay on NCI-H226 lung, 93.6%; in the assay with NCI-H322M lung, 96.8%; in the assay with HOP-62 NSCLC, 92.1%; in the assay on NCI-H460 lung, 105%; in the assay on HOP-92 NSCLC it was 97.5%. The growth in the assay with NCI-H522 lung is 86.9%; in the assay with A549/ATCC NSCLC, 102%; with 786-0 renal, 102%; in the assay on COLO 205 colon, 108%; in the assay on DU-145 prostate it was 110%; in the assay on K-562 leukemia, 101%. Moreover, the growth was 101% with MALME-3M melanoma; 90.4% with MDA-MB-231 breast; 96.5% in the assay with RXF 393 renal; 99.2% in the assay with SF-268 CNS; 105% in the assay on SF-295 CNS; 97.1% in the assay on SF-539 CNS. In addition, the growth in the assay with UACC-257 melanoma is 107%; with M14 melanoma, 103%.

With `CCN(CC)Cc1cccc(C(=O)OC)c1`, the growth with NCI-H23 lung was 96.6%; with NCI-H226 lung, 90.2%; with NCI-H322M lung it was 106%; in the assay on HOP-62 NSCLC, 85.2%; in the assay on NCI-H460 lung it was 103%; in the assay on HOP-92 NSCLC, 87.7%. Moreover, the growth in the assay with NCI-H522 lung is 101%; in the assay with A549/ATCC NSCLC, 69%; with 786-0 renal, 90.7%; in the assay on COLO 205 colon, 106%; in the assay with DU-145 prostate, 111%; in the assay with K-562 leukemia it was 110%. For the same molecule, the growth in the assay with MALME-3M melanoma was 95.3%; with MDA-MB-231 breast, 100%; with RXF 393 renal it was 105%; in the assay with SF-268 CNS, 104%; in the assay with SF-295 CNS it was 97.8%; in the assay with SF-539 CNS, 94%. Also, the growth is 73.4% in the assay on UACC-257 melanoma and 91.7% in the assay with M14 melanoma.

Turning to `COc1cc(-c2n/c(=C\c3c(O)[nH]c4ccc(Cl)cc34)cc3c2=Nc2ccccc2-3)cc(OC)c1OC`, the growth is -2.92% (active) with NCI-H23 lung; 62.6% in the assay on NCI-H226 lung; 68% in the assay with NCI-H322M lung; -8.81% (active) in the assay with HOP-62 NSCLC; -38% (active) in the assay on NCI-H460 lung; -25.4% (active) with HOP-92 NSCLC. Also, the growth was -0.596% (active) in the assay with NCI-H522 lung; -39.4% (active) in the assay on A549/ATCC NSCLC; -37.1% (active) with 786-0 renal; 8.86% (active) with COLO 205 colon; -15.4% (active) in the assay on DU-145 prostate; 3.48% (active) with K-562 leukemia. Moreover, the growth was -40.3% (active) in the assay with MALME-3M melanoma; -14.9% (active) with MDA-MB-231 breast; -70.3% (active) in the assay with RXF 393 renal; -11.8% (active) in the assay on SF-268 CNS; 7.89% (active) in the assay with SF-295 CNS; 31.2% in the assay with SF-539 CNS. In addition, the results for the growth in the assay with UACC-257 melanoma and in the assay on M14 melanoma were 27.2% and 0.836% (active), respectively.

For the molecule `C[C@@H]1N=C(c2ccc3ccccc3n2)Nc2nc3ccccn3c2C1=O`, the growth in the assay on NCI-H23 lung is 86.3%; in the assay with NCI-H226 lung, 94.4%; in the assay on NCI-H322M lung it was 97.3%; in the assay with HOP-62 NSCLC, 75.1%; in the assay with NCI-H460 lung it was 97.2%; in the assay on HOP-92 NSCLC, 97.2%. The growth in the assay with NCI-H522 lung is 102%; with A549/ATCC NSCLC, 105%; with 786-0 renal, 98.3%; with COLO 205 colon, 113%; in the assay on DU-145 prostate, 107%; with K-562 leukemia it was 102%. Besides, the growth in the assay on MALME-3M melanoma is 92.4%; with MDA-MB-231 breast it was 79.4%; with RXF 393 renal it was 119%; with SF-268 CNS, 101%; in the assay with SF-295 CNS, 90.4%; in the assay on SF-539 CNS, 86.7%. Besides, the growth in the assay with UACC-257 melanoma is 117%; with M14 melanoma it was 105%.

Turning to `COc1cccc2c1C(=O)c1c(O)c3c(c(O)c1C2=O)CC(O)(/C(C)=N/NC(=O)CCCCC(=O)N/N=C(\C)C1(O)Cc2c(O)c4c(c(O)c2C(OC2CC(N)C(O)C(C)O2)C1)C(=O)c1c(OC)cccc1C4=O)CC3OC1CC(N)C(O)C(C)O1` (stereo not given), the growth is -31.9% [5 µM] (active) in the assay on NCI-H23 lung; -56.1% [5 µM] (active) in the assay with NCI-H226 lung; -10.2% [5 µM] (active) with NCI-H322M lung; -1.23% [5 µM] (active) in the assay with HOP-62 NSCLC; -10.2% [5 µM] (active) in the assay on NCI-H460 lung; -50.7% [5 µM] (active) with HOP-92 NSCLC. For the same molecule, the growth in the assay with NCI-H522 lung is -57.7% [5 µM] (active); in the assay on A549/ATCC NSCLC, -22% [5 µM] (active); in the assay with 786-0 renal, 4.75% [5 µM] (active); in the assay with COLO 205 colon it was -91.9% [5 µM] (active); with DU-145 prostate it was -47.4% [5 µM] (active); in the assay with K-562 leukemia it was -51.8% [5 µM] (active). Also, the growth is -66.9% [5 µM] (active) in the assay with MALME-3M melanoma; -2.21% [5 µM] (active) in the assay on MDA-MB-231 breast; -55.4% [5 µM] (active) in the assay with RXF 393 renal; -31.3% [5 µM] (active) in the assay with SF-268 CNS; -35.3% [5 µM] (active) in the assay with SF-295 CNS; -41.8% [5 µM] (active) in the assay on SF-539 CNS. Moreover, the growth in the assay with UACC-257 melanoma was -34.3% [5 µM] (active); in the assay with M14 melanoma, -57.1% [5 µM] (active).
